{
  "source": "paper PMC4552634",
  "about": "“A New Set of Chemical Starting Points with Plasmodium falciparum Transmission-Blocking Potential for Antimalarial Drug Discovery” (PLoS ONE, 2015)",
  "note": "The whole screen tested about 13,000 compounds, of which about 3,200 (25%) showed an effect of 50% or more. The list shows a part of the results.",
  "data": [
    {"tested_on": "P. falciparum stage V gametocytes", "design": "BacTiter-Glo ATP luminescence viability of purified stage V gametocytes in 384-well plates, per cent inhibition versus DMSO", "conditions": "48 h, 5 µM; inhibitor", "units": {"% Inhibition": "%"}, "values": [
      {"compound": "COc1cc(CNC[C@@H](O)[C@H](Cc2ccccc2)NC(=O)c2cc(C3CCCC3)cc(N3CCCCS3(=O)=O)c2)cc(OC)c1", "note": "[TCMDC-134561]", "% Inhibition": 14.07},
      {"compound": "S=C(NCCc1ccc(Cl)cc1)N1CCC(CN2CCC(c3c[nH]c4ccccc34)CC2)CC1", "note": "[TCMDC-140193]", "% Inhibition": 39.79},
      {"compound": "c1ccc(-c2cc(NCCCCCCCCNc3cc(-c4ccccc4)nc4ccccc34)c3ccccc3n2)cc1", "note": "[TCMDC-137983]", "% Inhibition": 96.95},
      {"compound": "COc1ccc(NC(=O)/C=C/c2ccccc2Cl)cc1OCCN1CCC(N(C)C)CC1", "note": "[TCMDC-140755]", "% Inhibition": 36.26},
      {"compound": "Cc1cc(F)ccc1[C@H]1C[C@H](N2CCOCC2)CCN1C(=O)N(C)[C@@H](C)c1cc(C(F)(F)F)cc(C(F)(F)F)c1", "note": "[TCMDC-138838]", "% Inhibition": 17.17},
      {"compound": "NC1CCCN(Cc2ccc(-c3cccc(-c4nc5ccccc5[nH]4)c3)cc2)C1", "note": "(centres unmarked) [TCMDC-133880]", "% Inhibition": 58.58},
      {"compound": "CN(C)CCOc1cc(NC(=O)Nc2ccc(-c3ccccc3)cc2)ccc1I", "note": "[TCMDC-139150]", "% Inhibition": -45.78},
      {"compound": "CCC(C)(C)C1CCc2[nH]c3ccccc3c(=O)c2C1", "note": "(centres unmarked) [TCMDC-125226]", "% Inhibition": 30.2},
      {"compound": "COc1ccc2ncc(F)c(CCN3CC(O)C(CNCc4ccc(F)cc4)C3)c2n1", "note": "(stereo not drawn) [TCMDC-136527]", "% Inhibition": 13.85},
      {"compound": "O=C(Nc1ccc(Cl)c(Cl)c1)N1CCc2cc3nccc(N4CCN5CCC[C@H]5C4)c3cc21", "note": "[TCMDC-140055]", "% Inhibition": 49.62},
      {"compound": "CC(C)CNCc1cccc(-c2ccc(CNC3CCN(Cc4ccccc4)CC3)cc2)c1", "note": "[TCMDC-140487]", "% Inhibition": 103},
      {"compound": "CN1CCC(C(=O)N(Cc2ccc(-c3ccc(CNCCc4ccccc4)cn3)cc2)Cc2cccc(F)c2)CC1", "note": "[TCMDC-141553]", "% Inhibition": 18.34},
      {"compound": "N#CC(c1cccc(Cl)c1)c1ccc2c(C(F)(F)F)cc(C(F)(F)F)nc2n1", "note": "(centres unmarked) [TCMDC-125544]", "% Inhibition": 14.86},
      {"compound": "CCCCCCN1CCN(Cc2cccc(NC(=O)c3cc4ccccc4o3)c2)CC1", "note": "[TCMDC-134620]", "% Inhibition": -12.01},
      {"compound": "COc1cccc(-c2ccc3ccnc(N)c3c2)c1", "note": "[TCMDC-133361]", "% Inhibition": 60.33},
      {"compound": "CC(C)CCNC(=O)C1Cc2c([nH]c3cc(Br)ccc23)C2(CCN(CCc3ccccc3)CC2)N1", "note": "(centres unmarked) [TCMDC-141259]", "% Inhibition": -3.364},
      {"compound": "CN(C)CCNC(=O)[C@H](CC1CCCCC1)NC(=O)c1ccc(O)c(-c2ccc(Cl)c(Cl)c2)c1", "note": "[TCMDC-140865]", "% Inhibition": 44.5},
      {"compound": "O=S(=O)(c1cccc(F)c1)c1ccc(Nc2ncnc3cc(Br)sc23)cc1Cl", "note": "[TCMDC-135626]", "% Inhibition": 18.51},
      {"compound": "O=C(NCc1ccc(F)cc1)Nc1cccc(-c2ccc(-c3nc4ccc(F)cc4[nH]3)cc2)c1", "note": "[TCMDC-133301]", "% Inhibition": -42.08},
      {"compound": "Cc1cc(CN2CCCC(OC(c3ccc(F)cc3)c3ccc(F)cc3)C2)ccc1O", "note": "(centres unmarked) [TCMDC-136168]", "% Inhibition": 43.13},
      {"compound": "NC1CCN(Cc2ccc(-c3cccc(-c4nc5ccc(F)cc5[nH]4)c3)cc2)C1", "note": "(centres unmarked) [TCMDC-133838]", "% Inhibition": 61.76},
      {"compound": "CC(C)CNCc1cccc(-c2cccc(CN(CCCN3CCN(C)CC3)C(=O)Nc3ccccc3)c2)c1", "note": "[TCMDC-140593]", "% Inhibition": 80.6},
      {"compound": "CSc1ccc(CN2CCC(NC(=O)c3ccc(-c4ccc(N(C)C)cc4)s3)CC2)cc1", "note": "[TCMDC-134342]", "% Inhibition": -80.35},
      {"compound": "O=S(=O)(NCCN1CCCC1)c1ccc(-c2ccc(CNCc3ccc(F)cc3)cc2)s1", "note": "[TCMDC-132284]", "% Inhibition": 66.59},
      {"compound": "CCN1CCC(N(Cc2ccc(-c3ccc(C(F)(F)F)cc3)cc2)C(=O)Cn2c(CCc3cccc(F)c3F)cc(=O)c3c2CCCC3)CC1", "note": "[TCMDC-141326]", "% Inhibition": 67.51},
      {"compound": "O=C(/C=C/c1ccc(Cl)c(Cl)c1)NC1CCN(Cc2ccc(O)cc2)C1", "note": "(centres unmarked) [TCMDC-141739]", "% Inhibition": 26.39}
    ]}
  ]
}
